Measles CPE = protection of cells from measles virus | Measles virus-infected cells, CPE protection, absorbance | 1.5% of 140,000 active | protection (pct of control), % at 4 µM; in the data active = protection mostly above about 24%, no sharp cut-off; inactive = mostly below about 26%
CYP2C9 inhib = inhibitors of human CYP2C9 | 20% of 96,000 active | P11712 | CYP2C9 Supersomes, luciferin-H conversion, luminescence | inhibition, % at 5 µM | AID 777;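 active = blocking of liver enzyme CYP2C9 beyond about 50% at 5 µM, limit read from the data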
CYP2C19 activ = cytochrome P450 2C19 (human) activation; P33261; recombinant CYP2C19, luciferin-H EGE luminescence; active compounds read high; 0 = fully inhibited enzyme, 1 = untreated enzyme; activation factor at 5 µM; 96,000 tested, under 10 active;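 active = activation factor of at least 2 at 5 µM in the primary screen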;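 note: 0 = wells with 2.5 mM tranylcypromine and 1 = vehicle-only wells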
Target sequence (P33261 whole entry, looked up): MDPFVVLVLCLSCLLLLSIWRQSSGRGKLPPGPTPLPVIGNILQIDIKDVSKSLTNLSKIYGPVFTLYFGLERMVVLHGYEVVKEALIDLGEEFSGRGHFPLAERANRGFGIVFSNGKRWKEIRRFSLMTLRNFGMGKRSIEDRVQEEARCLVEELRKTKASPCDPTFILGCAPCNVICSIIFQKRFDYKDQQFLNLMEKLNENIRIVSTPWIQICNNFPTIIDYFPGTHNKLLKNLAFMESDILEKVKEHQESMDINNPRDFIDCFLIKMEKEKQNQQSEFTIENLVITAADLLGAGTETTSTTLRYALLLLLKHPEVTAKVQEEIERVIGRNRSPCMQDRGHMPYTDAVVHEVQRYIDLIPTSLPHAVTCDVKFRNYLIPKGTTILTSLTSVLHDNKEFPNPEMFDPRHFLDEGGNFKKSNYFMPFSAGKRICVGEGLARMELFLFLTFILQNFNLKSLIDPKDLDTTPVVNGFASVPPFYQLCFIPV
CYP2C19 inhib = inhibitors of human CYP2C19. P33261. CYP2C19 Supersomes, luciferin-H EGE luminescence, 30 min. inhibition, % at 5 µM. 21% of 96,000 active;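 active = CYP2C19 inhibition above a set limit at 5 µM in the primary screen, cut at about 50% in these data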;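 note: plate controls were negative control wells for no effect and 2.5 mM tranylcypromine positive control for full effect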
CYP2C9 act = increases human cytochrome P450 2C9 activity; 1.4% of 96,000 active; recombinant CYP2C9, luciferin-H conversion, luminescence; active compounds read high; factor 1 = untreated enzyme, 0 = blocked; activation factor at 5 µM; P11712; AID 1024;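 active = activation factor of 2 or more for CYP2C9 at a 5 µM dose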;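 note: 0 = sulfaphenazole-blocked wells and 1 = vehicle-only wells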
* = called active by the depositor. In the library only some 22% were active in any assay of this set; here they are far more common.

Screening CCn1c(SCC(=O)Nc2ccc(Cl)cc2)nc2nc3c(cc2c1=O)CCCC3 returned Measles CPE 22.
CCN(CC)c1nc(N)c2c(N)nc3c(c2c1C#N)CC(c1ccccc1)O3 (centres undefined) was read as Measles CPE 4, CYP2C9 inhib 82*, CYP2C19 activ 0.4, CYP2C19 inhib 56* and CYP2C9 act 0.2.
Screening CC(=O)c1ccc(N2CCN(C(=O)COc3ccccc3F)CC2)c(F)c1 returned Measles CPE 10.
`S=C(NCc1ccc(Cl)cc1Cl)Nc1ccccc1` gave Measles CPE 21.
For CN(C)c1ccc(CNC2CC(C)(C)NC(C)(C)C2)cc1 the results were Measles CPE 10, CYP2C9 inhib -19, CYP2C19 activ 1.2, CYP2C19 inhib -17 and CYP2C9 act 1.2.
`N#Cc1ccc(C2=NC(C(F)(F)F)(C(F)(F)F)c3c(n(Cc4ccco4)c(=O)[nH]c3=O)N2)cc1` gave Measles CPE 7, CYP2C9 inhib 96*, CYP2C19 activ 0.7, CYP2C19 inhib 32 and CYP2C9 act 0.
Screening COc1ccc(/C=C/C(=O)OCC(=O)Nc2ccc(C)cc2)cc1S(=O)(=O)N1CCOCC1 returned Measles CPE 5.
`Cc1ccc(CNC(=O)CSc2c3c(nc4cc(Cl)ccc24)CCCC3)o1` gave Measles CPE 16, CYP2C9 inhib 39, CYP2C19 activ 0.2, CYP2C19 inhib 80* and CYP2C9 act 0.6.
Screening Cc1cc(C)n(CC(O)COc2ccccc2C(=O)Nc2ccccc2)n1 (centres undefined) returned Measles CPE 4, CYP2C9 inhib 88*, CYP2C19 activ 0.1, CYP2C19 inhib 91* and CYP2C9 act 0.1.
`CC(NCc1ccc(N(C)C)cc1)C1CC2CCC1C2` (centres undefined) gave Measles CPE 7, CYP2C9 inhib 7, CYP2C19 activ 0.1, CYP2C19 inhib 86* and CYP2C9 act 0.9.
For c1ccc(-c2cc(N3CCOCC3)nc3ccccc23)cc1 the results were Measles CPE 4, CYP2C9 inhib 22, CYP2C19 activ 0.9, CYP2C19 inhib 14 and CYP2C9 act 0.8.
O=C(CSc1nn(-c2ccccc2)c(=S)s1)NC1CCS(=O)(=O)C1 (centres undefined) was read as Measles CPE 8.
CS(=O)(=O)N1CCN(C(=O)C(Sc2ccccc2)c2ccccc2)CC1 (centres undefined) was read as Measles CPE 7, CYP2C9 inhib 2, CYP2C19 activ 0.3, CYP2C19 inhib 71* and CYP2C9 act 1.
Screening Cc1ccc(C)c(C(=O)COC(=O)c2cc([N+](=O)[O-])ccc2NCCO)c1 returned Measles CPE 7.
Screening NCCc1nnc(SCc2ccccc2)o1 returned Measles CPE 12, CYP2C9 inhib 66*, CYP2C19 activ 0.2, CYP2C19 inhib 79* and CYP2C9 act 0.3.
COc1ccc(NC(=O)C2CCN(c3cc(C)nc(-c4ccccc4)n3)CC2)cc1 was read as Measles CPE 2, CYP2C9 inhib 10, CYP2C19 activ 0.8, CYP2C19 inhib 17 and CYP2C9 act 0.9.
For COc1cccc(-c2nc(-c3ccccn3)no2)c1 the results were Measles CPE 1, CYP2C9 inhib 39, CYP2C19 activ 0.2, CYP2C19 inhib 75* and CYP2C9 act 0.6.
Screening COC(=O)c1cn(CCOc2ccccc2F)c2ccccc12 returned Measles CPE 3, CYP2C9 inhib 99*, CYP2C19 activ 0, CYP2C19 inhib 98* and CYP2C9 act 0.
For Cc1nc2nc(-c3cccs3)cn2nc1C the results were Measles CPE 4, CYP2C9 inhib 8, CYP2C19 activ 0.4, CYP2C19 inhib 62* and CYP2C9 act 0.9.
`Cc1cccc(-n2c(C)cc(/C=N/NC(=O)c3cccc([N+](=O)[O-])c3C)c2C)c1` gave Measles CPE 12, CYP2C9 inhib 44, CYP2C19 activ 0.7, CYP2C19 inhib 35 and CYP2C9 act 0.6.
Screening CCOC(=O)N1CCC(NC(=O)CCc2nc(-c3ccc(C)cc3)no2)CC1 returned Measles CPE 6, CYP2C9 inhib 73*, CYP2C19 activ 0.6, CYP2C19 inhib 41 and CYP2C9 act 0.3.
CCOc1ccccc1C1CC(=O)NC(SCC)=C1C#N (centres undefined) was read as Measles CPE 3, CYP2C9 inhib 26, CYP2C19 activ 0.6, CYP2C19 inhib 39 and CYP2C9 act 0.7.
For CCOC(=O)c1c(NC(=O)C(C)N2CCN(C(=O)c3ccco3)CC2)sc2c1CCCC2 (centres undefined) the results were Measles CPE 2, CYP2C9 inhib 100*, CYP2C19 activ 0.2, CYP2C19 inhib 77* and CYP2C9 act 0.
Screening O=c1[nH]c(CN2CCN(c3ccccc3)CC2)nc2scc(-c3ccccc3)c12 returned Measles CPE 4.
`COc1ccc(OC)c(CNc2ccc(F)c(Cl)c2)c1` gave Measles CPE 6, CYP2C9 inhib 58*, CYP2C19 activ 0.7, CYP2C19 inhib 30 and CYP2C9 act 0.4.
Cc1ccccc1-n1c(Cc2cccs2)n[nH]c1=S was read as Measles CPE 3, CYP2C9 inhib -5, CYP2C19 activ 0.8, CYP2C19 inhib 19 and CYP2C9 act 1.
Screening C=CCNC(=O)c1onc(CSc2ccccc2CC)c1C(=O)O returned Measles CPE 15, CYP2C9 inhib 80*, CYP2C19 activ 1, CYP2C19 inhib 4 and CYP2C9 act 0.2.
Screening CCNc1oc(-c2cccc3ccccc23)nc1C#N returned Measles CPE 3, CYP2C9 inhib 15, CYP2C19 activ 0.7, CYP2C19 inhib 30 and CYP2C9 act 0.9.
`O=C(NC1CC2CCC(C1)N2C(=O)NCc1ccccc1)NC12CC3CC(CC(C3)C1)C2` (centres undefined) gave Measles CPE 16, CYP2C9 inhib 2, CYP2C19 activ 0.9, CYP2C19 inhib 11 and CYP2C9 act 1.
COC(=O)C1=C(C)NC2=C(C(=O)CCC2)C1c1cccs1 (centres undefined) was read as Measles CPE 19, CYP2C9 inhib 76*, CYP2C19 activ 0.2, CYP2C19 inhib 79* and CYP2C9 act 0.2.
Cc1onc(-c2c(F)cccc2Cl)c1C(=O)NC(=S)NC1CCSC1=O (centres undefined) was read as Measles CPE 9.
Cc1nc(N2CCN(S(=O)(=O)c3cccc4nonc34)CC2)c2c3c(sc2n1)CCCC3 was read as Measles CPE 11, CYP2C9 inhib 46, CYP2C19 activ 0.7, CYP2C19 inhib 26 and CYP2C9 act 0.5.
Screening O=C(NCC(c1cccnc1)N1CCN(c2ccccc2)CC1)c1ccc2c(c1)OCO2 (centres undefined) returned Measles CPE 5, CYP2C9 inhib 76*, CYP2C19 activ 0.4, CYP2C19 inhib 59* and CYP2C9 act 0.2.
`COc1cc(C)c(Cl)c(C)c1S(=O)(=O)NCc1ccc2c(c1)OCO2` gave Measles CPE 38, CYP2C9 inhib -36, CYP2C19 activ 0.8, CYP2C19 inhib 25 and CYP2C9 act 1.4.
Screening COc1cccc(-c2nnc(SCC(=O)Nc3ccc(S(N)(=O)=O)cc3)n2C)c1 returned Measles CPE 6, CYP2C9 inhib 38, CYP2C19 activ 1, CYP2C19 inhib 3 and CYP2C9 act 0.6.
Screening CCOC(=O)N1CCN(C(=O)CN(c2ccc(OC)cc2)S(C)(=O)=O)CC1 returned Measles CPE 11.

Screens as filed in PubChem BioAssay.
